Measurements reported in PubChem BioAssay.
Active and inactive are the calls of the source.

Tests used:
[1] = anti-His antibody binders, primary screen, artefact control for SMM control protein annotation, biochemical, small-molecule microarray, 635 nm fluorescence (AID 1128); conditions: anti-His Alexa647 antibody binding, higher = more signal;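 also: score merges feature fluorescence with signal-to-noise for each printed compound spot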
[2] = tested on: Human papillomavirus type 1a E7 protein (residues 1-88); experiment: HPV1a E7 small-molecule binders, primary screen, biochemical, small-molecule microarray, residues 1-88, 635 nm (AID 1129); conditions: small-molecule microarray binding, fluorescence 635 nm; higher = more signal
[3] = molecular target: Focal adhesion kinase 1 (Homo sapiens) (UniProt Q05397); experiment: small-molecule microarray binders of FAK, primary screen, biochemical, 635/667 nm fluorescence, BSA, DTT (AID 1130); conditions: PTK2 binding, 635 nm fluorescence, higher = more signal;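 also: composite of spot emission at 667 nm and signal to noise over triplicate slides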
[4] = tested on: Fibrinogen (Alexa647-labelled); experiment: fibrinogen binders on compound microarrays, profiling panel, artefact control for SMM control-protein annotation, biochemical, small-molecule microarray, 635/667 nm fluorescence (AID 1131); conditions: fibrinogen-A647 binding fluorescence, higher = more signal;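 also: z-score merges 667 nm fluorescence with per-spot signal-to-noise over triplicate slides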
[5] = molecular target: Follistatin (Homo sapiens) (UniProt P19883); experiment: follistatin binders on small-molecule microarrays, primary screen, biochemical, small-molecule microarray, 635/667 nm fluorescence (AID 1132); conditions: FST binding, 635 nm fluorescence, higher = more signal
[6] = molecular target: Fibroblast growth factor 2 (Homo sapiens) (UniProt P09038); experiment: FGF2 binders on small-molecule microarrays, primary screen, biochemical, small-molecule microarray, 635/667 nm fluorescence (AID 1133); conditions: small-molecule microarray binding, FGF2, fluorescence 635/667; higher = more signal
[7] = mitochondrial membrane potential change in A549 cells, profiling panel, cell-based, JC-1 fluorescence, basal, 24 h, 100 nL (AID 1138); conditions: higher = more signal;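 also: A549 lung adenocarcinoma cells under basal conditions with no added stimulus; test concentration not given here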
Lefty1 = Lefty1 binders on small-molecule microarrays, primary screen, biochemical, small-molecule microarray, 635/667 nm fluorescence (AID 1139); conditions: small-molecule microarray binding, fluorescence 635/667; higher = more signal
[8] = tested on: wheat germ agglutinin (Triticum aestivum), Alexa647-labelled; experiment: wheat germ agglutinin binders on compound microarrays, profiling panel, artefact control for SMM control-protein annotation, biochemical, small-molecule microarray, 635/667 nm fluorescence (AID 1140); conditions: WGA-A647 binding, 635 nm fluorescence, higher = more signal;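 also: score merges 667 nm feature emission with signal to noise over triplicate slides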
[9] = molecular target: Luciferin 4-monooxygenase (Photinus pyralis) (UniProt P08659); experiment: firefly luciferase enzyme inhibitors, primary screen, biochemical, luminescence, purified enzyme, 2006 set (AID 1141); conditions: SteadyGlo luminescence, 30 min, higher = more signal, called active from +8 up or from −8 down;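 also: cell-free assay with purified firefly luciferase at 100 ng per well in PBS; test concentration not given here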
Sequence of Luciferin 4-monooxygenase (Photinus pyralis) (P08659 whole entry, looked up): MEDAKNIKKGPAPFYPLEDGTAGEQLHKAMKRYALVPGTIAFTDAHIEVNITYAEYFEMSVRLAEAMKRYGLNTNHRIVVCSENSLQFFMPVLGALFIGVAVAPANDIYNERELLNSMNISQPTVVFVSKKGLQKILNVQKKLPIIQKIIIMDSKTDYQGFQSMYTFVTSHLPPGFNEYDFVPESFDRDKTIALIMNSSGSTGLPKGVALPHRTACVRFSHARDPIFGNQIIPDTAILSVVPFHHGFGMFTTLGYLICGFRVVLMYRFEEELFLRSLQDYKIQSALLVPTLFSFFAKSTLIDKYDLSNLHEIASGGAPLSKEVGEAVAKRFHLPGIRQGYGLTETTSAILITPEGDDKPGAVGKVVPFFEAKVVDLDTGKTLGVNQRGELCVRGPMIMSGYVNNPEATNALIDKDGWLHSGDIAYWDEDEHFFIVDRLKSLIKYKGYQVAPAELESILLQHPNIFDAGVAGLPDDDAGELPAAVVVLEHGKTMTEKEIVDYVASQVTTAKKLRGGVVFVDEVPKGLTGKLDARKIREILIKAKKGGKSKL

Sequence of Focal adhesion kinase 1 (Homo sapiens) (Q05397 whole entry, looked up): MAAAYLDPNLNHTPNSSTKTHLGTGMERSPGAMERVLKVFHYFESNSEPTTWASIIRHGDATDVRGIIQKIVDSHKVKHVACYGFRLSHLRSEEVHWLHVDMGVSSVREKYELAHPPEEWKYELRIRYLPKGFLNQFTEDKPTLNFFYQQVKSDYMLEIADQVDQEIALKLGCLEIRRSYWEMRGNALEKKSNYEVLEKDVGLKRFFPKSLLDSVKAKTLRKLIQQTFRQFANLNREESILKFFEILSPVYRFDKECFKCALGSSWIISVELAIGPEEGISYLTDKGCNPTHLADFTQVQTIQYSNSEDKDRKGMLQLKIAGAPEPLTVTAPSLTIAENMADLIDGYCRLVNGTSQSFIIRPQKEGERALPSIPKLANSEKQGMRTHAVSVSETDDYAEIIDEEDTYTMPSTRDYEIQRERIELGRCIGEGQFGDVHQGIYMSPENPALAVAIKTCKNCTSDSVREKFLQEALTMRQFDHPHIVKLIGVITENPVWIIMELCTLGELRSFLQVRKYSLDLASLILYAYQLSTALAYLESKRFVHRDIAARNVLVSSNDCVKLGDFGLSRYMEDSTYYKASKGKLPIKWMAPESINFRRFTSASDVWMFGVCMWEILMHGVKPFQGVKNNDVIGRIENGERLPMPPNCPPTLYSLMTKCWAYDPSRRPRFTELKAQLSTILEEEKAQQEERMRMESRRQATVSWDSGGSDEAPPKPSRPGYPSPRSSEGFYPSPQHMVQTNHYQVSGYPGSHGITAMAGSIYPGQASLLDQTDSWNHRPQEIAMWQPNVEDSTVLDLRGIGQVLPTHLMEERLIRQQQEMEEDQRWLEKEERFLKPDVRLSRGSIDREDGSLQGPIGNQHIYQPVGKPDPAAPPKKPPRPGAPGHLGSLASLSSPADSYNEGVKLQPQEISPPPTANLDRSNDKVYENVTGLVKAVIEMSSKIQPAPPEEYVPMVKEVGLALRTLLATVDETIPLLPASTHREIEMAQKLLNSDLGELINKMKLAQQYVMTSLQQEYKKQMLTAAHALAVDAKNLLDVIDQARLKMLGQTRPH
Sequence of Follistatin (Homo sapiens) (P19883 whole entry, looked up): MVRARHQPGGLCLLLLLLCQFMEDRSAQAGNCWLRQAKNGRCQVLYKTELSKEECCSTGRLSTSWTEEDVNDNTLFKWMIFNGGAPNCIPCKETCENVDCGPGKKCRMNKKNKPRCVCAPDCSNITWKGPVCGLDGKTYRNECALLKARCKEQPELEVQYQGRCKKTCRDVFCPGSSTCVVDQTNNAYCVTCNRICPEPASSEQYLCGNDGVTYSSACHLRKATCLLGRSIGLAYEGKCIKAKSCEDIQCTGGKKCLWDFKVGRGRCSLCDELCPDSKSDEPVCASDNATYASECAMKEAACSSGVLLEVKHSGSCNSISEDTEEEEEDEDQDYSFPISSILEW
Sequence of Fibroblast growth factor 2 (Homo sapiens) (P09038 whole entry, looked up): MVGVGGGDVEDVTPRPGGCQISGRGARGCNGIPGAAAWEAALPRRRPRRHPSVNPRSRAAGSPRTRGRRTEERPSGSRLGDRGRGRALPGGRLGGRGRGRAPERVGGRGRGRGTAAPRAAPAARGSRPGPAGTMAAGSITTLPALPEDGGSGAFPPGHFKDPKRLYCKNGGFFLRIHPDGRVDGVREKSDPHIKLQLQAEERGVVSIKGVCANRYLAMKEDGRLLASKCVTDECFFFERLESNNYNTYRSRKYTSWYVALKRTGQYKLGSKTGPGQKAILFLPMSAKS

Row | Structure (SMILES) | composite z-score [1] | composite z-score [2] | composite z-score [3] | composite z-score [4] | composite z-score [5] | composite z-score [6] | z-score [7] | composite z-score (Lefty1) | composite z-score [8] | z-score [9]
1 | O=C1C2C=CC(C(O)c3cccs3)N(Nc3ccccc3F)C2C(=O)N1c1ccccc1 (stereo not given) | 1.29 | 1.09 | 0.961 | 0.916 | 0.414 | -0.282 | -0.265 | -0.0918 | 0.127 | 1.71 (inactive)
2 | CCOC(=O)C[C@H]1[C@H](OC(=O)c2ccccc2-c2ccccc2)[C@@H](NC(=O)Cc2ccc(OC)cc2)c2cc(OCCCO)ccc2N1C(=O)c1ccccc1 | -0.269 | -0.371 | 0.145 | -0.449 | 0.23 | -0.443 | 0.362 | 0.189 | -0.0397 | 0.474 (inactive)
3 | CCOC(=O)C[C@H]1[C@H](OC(=O)c2ccc(-c3ccccc3)cc2)[C@@H](NC(=O)Cc2ccc(OC)cc2)c2cc(OCCCO)ccc2N1C(=O)c1ccc2ccccc2n1 | 0.262 | 0.644 | 0.529 | 0.897 | -0.0303 | -0.433 | 0.895 | 0.484 | 0.419 | -0.639 (inactive)
4 | O=C1O[C@H](c2ccccc2)[C@H](c2ccccc2)N2[C@H]1[C@@H](C(=O)O)[C@]1(C(=O)Nc3ccc(C#CC4=CCCCC4)cc31)[C@H]2c1ccc(OCCO)cc1 | 0.463 | 1.24 | 0.638 | 0.98 | 1.26 | 0.919 | -2.57 | 1.28 | 1.1 | -9.5 (active)
5 | [N-]=[N+]=Nc1ccccc1C[C@]1(C(=O)NCCN2CCOCC2)N=C(c2ccc(OCCCO)cc2)O[C@H]1c1ccccc1 | 1.34 | 1.27 | 0.903 | 0.952 | 1.29 | 0.877 | 0.273 | -0.246 | 0.309 | -0.683 (inactive)
6 | CN(C)CCCCCCNC(=O)[C@H]1C[C@H]2C(=O)N[C@@H](CCCCN)C(=O)N2[C@H]1c1ccc(O)cc1 | 3.12 | 1.31 | -0.108 | 0.953 | 1.44 | 1.61 | 0.868 | 1.75 | 1.36 | -0.62 (inactive)
7 | COCCOC(=O)N1C(=O)[C@@]2(c3cc(C#CCC(C(=O)OC)C(=O)OC)ccc31)[C@H](C(=O)N1CCCCCCC1)[C@H]1C(=O)O[C@H](c3ccccc3)[C@H](c3ccccc3)N1[C@@H]2c1ccc(OCCO)cc1 | 0.887 | 1.25 | 1.97 | 0.965 | 1.49 | 1.62 | -1.49 | 1.65 | 1.6 | -0.0546 (inactive)
8 | CC(=CC1CCCCC1)[C@@H](NC(=O)c1ccc(C(F)(F)F)cc1)c1ccc(-c2ccccc2)cc1 | -0.453 | -0.753 | -0.708 | -0.134 | -0.136 | -0.58 | -0.269 | -0.795 | 0.165 | 1.25 (inactive)
9 | C=CCN1C(=O)[C@]2(O[C@H](CCO)[C@@H]([Si](C)(C)c3ccc(OC)cc3)[C@@H]2C)c2cc(NC(=O)[C@H](C)O)ccc21 | 1.58 | 1.22 | 0.937 | 0.762 | 0.222 | 0.313 | 0.388 | 0.673 | 0.394 | -0.181 (inactive)
10 | COCCOC(=O)N1C(=O)[C@@]2(c3cc(C#CCC(C(=O)OC)C(=O)OC)ccc31)[C@H](c1ccccc1OCCO)N1[C@H](c3ccccc3)[C@H](c3ccccc3)OC(=O)[C@H]1[C@@H]2C(N)=O | 2.79 | 1.19 | -0.418 | 0.942 | 1.08 | 1.29 | 0.833 | 0.714 | 1.1 | -0.834 (inactive)
11 | C=C(CCCC)C(=O)CC[C@H](OC(=O)c1cccnc1)c1cccc(OCCO)c1 | 0.637 | -0.395 | -0.262 | -0.847 | 0.254 | 0.275 | 1.28 | 0.563 | -0.288 | -1.2 (inactive)
12 | Cc1ccccc1C(O)C1C=CC2C(=O)N(C)C(=O)C2N1Nc1ccccc1 (stereo not given) | 1.23 | 1.16 | 0.175 | 1.01 | 0.459 | -0.462 | 0.0888 | -0.395 | 1.38 | 0.292 (inactive)
13 | COC(=O)C1=CC(CCCO)=CC(C2CC2)N(Cc2sc3ccccc3c2Cl)C=C1C(=O)OC (stereo not given) | 3.11 | 1.25 | 1.31 | 1.04 | 0.939 | 0.0634 | 1.14 | 0.222 | 0.728 | -0.96 (inactive)
14 | O=C1OCCC=C[C@H]2OC34C=CCN(Cc5ccccc5)C(=O)[C@H]3N(CCCCCCO)C(=O)[C@@H]4C12 (stereo not given in full) | 0.0899 | -0.374 | -0.574 | -0.873 | -0.0109 | -1.02 | 0.544 | 0.798 | -0.828 | 0.467 (inactive)
15 | COCCOC(=O)N1C(=O)[C@@]2(c3cc(C#CCNC(N)=O)ccc31)[C@H](C(=O)N1CCc3cc(OC)c(OC)cc3C1)[C@H]1C(=O)O[C@H](c3ccccc3)[C@H](c3ccccc3)N1[C@@H]2c1ccc(OCCO)cc1 | 0.101 | 0.158 | -0.0354 | 0.108 | 1.3 | 1.41 | -1.49 | 0.881 | 0.385 | -0.553 (inactive)
16 | CCOC(=O)C1=CCC(c2ccc(C#N)cc2)N(S(=O)(=O)c2ccc(C)cc2)C1 (stereo not given) | 1.64 | 1.2 | 0.047 | 0.824 | 0.552 | 0.168 | -0.142 | -0.303 | 1.19 | 0.115 (inactive)
17 | O=C(O)[C@@]1(Cc2ccccc2)N=C(c2ccc(OCCCO)cc2)O[C@H]1c1ccccc1 | 1.31 | -0.112 | -0.233 | 0.967 | 0.572 | -0.686 | 0.593 | 0.194 | 0.915 | 1.16 (inactive)
18 | O=C1OCCC=C[C@H]2OC34C=CCN(c5ccc6ccccc6c5)C(=O)[C@H]3N(CCCCCO)C(=O)[C@@H]4C12 (stereo not given in full) | 0.565 | 0.312 | 0.602 | 0.737 | -0.626 | -0.329 | 2.3 | -0.332 | 1.28 | -1.1 (inactive)
19 | COc1ccc(C#Cc2ccc3c(c2)[C@]2(C(=O)N3)[C@H](c3ccc(O)cc3)N3[C@H](c4ccccc4)[C@H](c4ccccc4)OC(=O)[C@H]3[C@@H]2C(=O)N2CCCCCCC2)cc1 | 0.477 | 1.22 | 0.75 | 0.702 | 1.49 | 1.02 | -0.067 | 1.61 | 1.35 | -1.78 (inactive)
20 | COc1ccc([Si](C)(C)[C@@H]2[C@@H](CC(=O)N3CCC[C@H]3CO)O[C@]3(C(=O)N(C)c4c(Br)cc(C)cc43)[C@H]2C)cc1 | 0.437 | 1.15 | 0.393 | 0.935 | 1.17 | 0.987 | 0.66 | 1.19 | 0.0832 | -0.297 (inactive)
21 | COCCOC(=O)N1C(=O)[C@@]2(c3ccccc31)[C@H](C(=O)Nc1nc3ccccc3s1)[C@H]1C(=O)O[C@H](c3ccccc3)[C@H](c3ccccc3)N1[C@@H]2c1ccc(OCCO)cc1 | 1.8 | 1.17 | 0.462 | 0.962 | 1.33 | 0.826 | -2.32 | 1.33 | 0.992 | -2.11 (inactive)
22 | C=CC[C@@]1(C(=O)O)N=C(c2ccc(OCCCO)cc2)O[C@@H]1c1ccccc1N=[N+]=[N-] | 1.06 | 0.811 | 0.235 | 0.987 | 1.1 | -0.168 | 0.117 | -0.504 | 1.36 | -12.9 (active)
